Reference: PubChem BioAssay AID588727 (Southern Research Specialized Biocontainment Screening …, 2011)
Screen size: about 350,000 compounds; about 450 (0.13%) were called active. A selection follows. Results with a measured potency or affinity are listed apart. Values without a mark were called inactive. The rule behind the calls is not given here.

Test: inhibitors of VEEV TC-83 cytopathic effect, confirmation, Vero cells (AID 588727)
Details: VEEV TC-83 cytopathic effect inhibition, at 20 µM; stronger effect = higher value unless noted

Which inhibition does the source give for `CCCN1C(=O)c2ccccc2NC1c1ccc(OC)cc1OC` (stereo not drawn) here?
Its inhibition is “inactive”.

For `CCCN1C(=O)c2ccccc2NC1c1cc(OC)c(OC)c(OC)c1` (stereo not drawn), which inhibition is on record?
Its inhibition is “inactive”.

For `CCOC(=O)c1c(-c2ccccc2)oc2cc(CN(C)C)c(O)c(CN(C)C)c12`, which inhibition is on record?
The inhibition was 2.26%.

For `CC1(C)Cc2[nH]c3ccccc3c2C(C)(C)N1`, which inhibition is on record?
The inhibition was 0.1%.

Which inhibition does the source give for `Cc1cccn2cc(-c3ccccc3)nc12` here?
Its inhibition is 5.4%.

Which inhibition does the source give for `Cc1cccn2cc(COc3cccc([N+](=O)[O-])c3)nc12` here?
Its inhibition is 2.58%.

Which inhibition does the source give for `Cc1ccc(S(=O)(=O)Oc2ccc(N3C(=O)C4C5CCC(C5)C4C3=O)cc2)cc1` (stereo not drawn) here?
The inhibition was 2.05%.

Which inhibition does the source give for `Cc1ccc2oc(=O)c3cnn(CC(=O)N4CCN(c5ccccc5)CC4)c3c2c1` here?
The inhibition was 10.3%.

For `Cc1ccc2[nH]c3c(=O)n(CC(=O)Nc4ccccc4N4CCN(C)CC4)ncc3c2c1`, which inhibition is on record?
The inhibition was 0.06%.

For `COc1ccc(C)cc1NC(=O)CCN1CCN(C/C=C/c2ccccc2)CC1`, which inhibition is on record?
The inhibition was “inactive”.

Which inhibition does the source give for `Cc1ccccc1N1CC(O)(c2cccs2)[N+]2=C1CCCC2` (stereo not drawn) here?
The inhibition was 1.35%.

Which inhibition does the source give for `OC1(c2cccs2)CN(c2ccc(Cl)cc2)C2=[N+]1CCCS2` (stereo not drawn) here?
Its inhibition is 0.66%.

For `CCc1ccc(N2CC(O)(c3cccs3)[N+]3=C2SCCC3)cc1` (stereo not drawn), which inhibition is on record?
Its inhibition is 3.66%.

Which inhibition does the source give for `C[N+]1=C2CCCCCN2C(O)(c2ccccc2)C1` (stereo not drawn) here?
The inhibition was “inactive”.

With `COc1ccc2oc(C(=O)NCC3CCCO3)c(C)c2c1` (stereo not drawn) as the compound, how does the inhibition read?
Its inhibition is 5.81%.

For `COc1ccc(CCNC(=O)CSc2nccc(=O)[nH]2)cc1OC`, which inhibition is on record?
Its inhibition is “inactive”.

Which inhibition does the source give for `COc1ccccc1N/N=C(\C#N)C(=N)N1CCOCC1` here?
The inhibition was 1.39%.

For `COc1ccc(Nc2cc(C(=O)NCCCN3CCN(C)CC3)c3ccccc3n2)cc1OC`, which inhibition is on record?
Its inhibition is 0.68%.

With `COc1ccc(Nc2cc(C(=O)NCCCN3CCN(C)CC3)c3ccccc3n2)cc1` as the compound, how does the inhibition read?
The inhibition was 0.57%.

Which inhibition does the source give for `O=C(NCc1ccccc1Cl)C(=O)NCC(c1ccco1)N1CCOCC1` (stereo not drawn) here?
Its inhibition is “inactive”.

Which inhibition does the source give for `Cc1c(NC(=O)CSCc2ccccc2)cccc1C(=O)O` here?
The inhibition was 0.57%.

With `Cc1ccc(CSCC(=O)Nc2ccccc2F)cc1` as the compound, how does the inhibition read?
The inhibition was 1.09%.

With `COCCCNC(=S)NCCc1ccc(F)cc1` as the compound, how does the inhibition read?
Its inhibition is 0.69%.

With `COc1ccc(NCC(=O)N/N=C2\CCCC(C)C2)cc1` (stereo not drawn) as the compound, how does the inhibition read?
The inhibition was 0.09%.

With `C=CCN=c1scc(-c2ccc(F)cc2)n1/N=C/c1ccccn1` as the compound, how does the inhibition read?
Its inhibition is 7.98%.

For `C=CCN=c1scc(-c2ccccc2)n1/N=C/c1ccccn1`, which inhibition is on record?
Its inhibition is 12%.

Which inhibition does the source give for `CC(=O)OCC1OC(n2cc(F)c(=O)[nH]c2=O)C(OC(C)=O)C1OC(C)=O` (stereo not drawn) here?
Its inhibition is 5.22%.

For `C[C@H]1O[C@@H](n2cc(F)c(=O)[nH]c2=O)[C@H](O)[C@@H]1O`, which inhibition is on record?
The inhibition was 6.89%.
